Laboratory results: PubChem BioAssay AID463173 (ICCB-Longwood Screening Facility, Harvard Medical School, 2010)
The campaign covered roughly 52,000 compounds. About 4,300 (8.3%) were called active. The sample as a whole holds a higher share of actives than the screen did. Values without a mark were called inactive. No stated cut-off is given here; in the data, active means survival mostly below about 52% (no sharp cut-off); inactive means mostly above about 56%.

test system: DeltatarO mutant; test: S. aureus survival, RN4220 and DeltatarO strains – OD600, teichoic acid synthesis inhibitors, primary screen (AID 463173); conditions: S. aureus RN4220 wild type/DeltatarO growth, OD600, 18 h, hits give low values, screened at 18.75 µg/mL (by protocol)

Row | Compound | survival
1 | Cc1cc(-c2ccc(S(=O)(=O)Nc3cccc(Cl)c3C)cc2)on1 | 94%
2 | COc1cccc(-n2cc(C(=O)NCc3cccc(Cl)c3)c3ccccc3c2=O)c1 | 58% (active)
3 | CCc1cccc(NC(=O)CC2Oc3ccc(C)cc3NC2=O)c1 (stereo not drawn) | 79%
4 | Cc1ccc2[nH]c(=O)c3cc(C(=O)NCCCN4CCC(C)CC4)sc3c2c1 | 85%
5 | O=C(CCn1c(=O)c2cccn2c2cccnc21)N1CCN(c2ccccc2)CC1 | 102%
6 | COc1ccc(-c2nnc(SCC(=O)Nc3ccc(Cl)cc3)s2)cc1 | 84%
7 | COc1cccc(N2CC(NC(=O)c3ccc(S(=O)(=O)N4CCCCC4)cc3)CC2=O)c1 (stereo not drawn) | 92%
8 | Cc1cccc(NC(=O)CSc2cn(CC(=O)N3CCCC3)c3ccccc23)c1C | 99%
9 | Cc1ccc(Nc2nc3ccccc3c3nnc(C)n23)c(C)c1 | 70%
10 | Cc1cccc(N2CCN(C(=O)C3CCCN(C(=O)c4cc5sccc5n4C)C3)CC2)c1C (stereo not drawn) | 53% (active)
11 | COc1ccc(-c2nnc(SCC(=O)Nc3ccc(C)c(Cl)c3)nc2-c2ccc(OC)c(OC)c2)cc1OC | 135%
12 | O=c1cc(-c2ccccc2)nc(SCc2nc(-c3ccc(C(F)(F)F)cc3)no2)[nH]1 | 188%
13 | CCN(CC)c1ccc(-c2nc(-c3ccccc3C)no2)cc1[N+](=O)[O-] | 68%
14 | CN(C)c1ccc(CNC(=O)CCCN2C(=O)CCn3nc(-c4cccn4C)cc32)cc1 | 73%
15 | COc1ccc(C(=O)c2oc3ccccc3c2NC(=O)c2cc(=O)c3ccc(C)cc3o2)cc1Cl | 44% (active)
16 | Cc1nc2ncnn2c(C)c1CCC(=O)N1CCN(c2ccc(F)cc2)CC1 | 89%
17 | COc1ccc(NC(=O)C(Cc2ccccc2)NS(=O)(=O)c2ccc3c(c2)CCN3C(C)=O)cc1 (stereo not drawn) | 72%
18 | COc1ccc(NC(=O)CN(C)S(=O)(=O)c2ccc3nc(C)sc3c2)cc1Cl | 82%
19 | Cc1ccc2c(=O)cc(C(=O)Nc3sc4c(c3C(=O)NCC3CCCO3)CCCC4)oc2c1 (stereo not drawn) | 71%
20 | COc1ccccc1CCNC(=O)Cc1c(C)c2cc3c(C(C)(C)C)coc3c(C)c2oc1=O | 101%
21 | COc1ccc(OCC(=O)NCC(c2ccc(OC)cc2)N2CCCCC2)cc1 (stereo not drawn) | 79%
22 | CCN(CC)C(=O)c1sc(NC(=O)c2nc3ncccn3n2)c(C(=O)OC)c1C | 137%
23 | COc1ccc(S(=O)(=O)Cc2ccc(C(=O)N3CCN(c4cc(C)ccc4C)CC3)o2)cc1 | 130%
24 | CON(C)c1nc(OCCNC(=O)OCc2ccc(Cl)cc2Cl)nc(N(C)C)n1 | 76%
25 | CN1CCN(C(=O)C(=O)Nc2c3c(nn2-c2ccc(F)cc2)CSC3)CC1 | 72%

Row | Compound | survival
26 | Cc1cccc(NC(=O)Cn2nnc(C(=O)Nc3ccc(F)c(Cl)c3)c2N)c1 | 101%
27 | CCc1ccc(OCCn2c(C3CC(=O)N(Cc4ccc(F)cc4)C3)nc3ccccc32)cc1 (stereo not drawn) | 3% (active)
28 | COc1ccc(-n2ccnc(NCCc3ccccc3)c2=O)cc1OC | 102%
29 | O=C(NC1CCCC1)c1ccc2c(c1)N(Cc1ccccc1)C(=O)c1ccccc1S2 | 105%
30 | CCOc1ccc(NC(=O)c2cc3sc(Cl)cc3n2CC)cc1 | 84%
31 | COCCNc1ccc(-c2nc(-c3ccncc3)no2)cc1[N+](=O)[O-] | 77%
32 | COc1ccccc1N1CCN(S(=O)(=O)c2c(C)sc3ncn(CC(=O)N(C)c4ccc(C(C)C)cc4)c(=O)c23)CC1 | 67%
33 | CC1CCC(N2CC(=O)N(C3CCCCC3)C(c3ccc(F)cc3)C2=O)CC1 (stereo not drawn) | 82%
34 | O=C(CSc1nc2c(c(=O)[nH]1)CCC2)Nc1ccccc1F | 73%
35 | COC(=O)c1ccccc1NC(=O)c1nc(SCc2ccccc2C)ncc1Cl | 79%
36 | Cc1cc(C)c(NC(=O)Cc2csc(C)n2)c(Cl)c1 | 48%
37 | Nc1nnc2c(Nc3ccccc3)nc3nonc3n12 | 86%
38 | COc1ccc(CC(=O)N2N=C(c3ccncc3)CC2(O)C(F)(F)F)cc1 (stereo not drawn) | 104%
39 | CCCC(=O)Nc1nc2ccc(S(C)(=O)=O)cc2s1 | 93%
40 | CCN(CC)C(=O)c1c(NC(=O)c2cccc(C)c2)sc2c1CCC(C)C2 (stereo not drawn) | -1% (active)
41 | CCOc1ccc(NC(=O)Cn2cc(C(=O)c3ccc(C)cc3)c(=O)c3cc4c(cc32)OCO4)cc1 | 70%
42 | Cc1ccc(C(=O)Nc2c(C(=O)NC(C)(C)C)oc3ccccc23)cc1 | 32% (active)
43 | Cc1cc(Br)ccc1NC(=O)C1CCN(S(=O)(=O)c2cccc3nsnc23)CC1 | 115%
44 | COc1ccccc1NC(=O)c1cc2c(n(-c3ccc(C)cc3)c1=O)CC(C)(C)CC2=O | 45% (active)
45 | COc1ccc(F)cc1S(=O)(=O)NCCc1sc2nc(-c3ccc(F)cc3)nn2c1C | 90%
46 | COc1ccccc1N1CCN(S(=O)(=O)c2ccc(-c3coc(C)n3)cc2)CC1 | 71%
47 | Cc1ccc(CC(=O)N(Cc2nc(-c3ccc(C)cc3)no2)C(C)C)cc1 | -4% (active)
48 | COc1ccc(-c2cn(-c3ccc(C)cc3)c(S(=O)(=O)CC(=O)Nc3ccc(F)cc3)n2)cc1 | 150%
49 | CC1(C)OC2C(CO)OC(n3ncc(=O)[nH]c3=O)C2O1 (stereo not drawn) | 86%
50 | CCn1c(=O)cc(SCC(=O)Nc2cc(Cl)ccc2OC)c2ccccc21 | 67%

Row | Compound | survival
51 | COc1ccc(/C=C/C(=O)Nc2sc3c(c2C(N)=O)CCCC3)cc1 | 58%
52 | Nc1c(-c2nc(-c3ccc(Cl)cc3)no2)nnn1-c1ccc(C(F)(F)F)c(Cl)c1 | 75%
53 | Fc1ccccc1N1CCN(c2ncnc3c2nc2n3CCCC2)CC1 | 84%
54 | COc1cccc(CNC(=O)Cn2c(=O)c3cccn3c3ccc(F)cc32)c1OC | 103%
55 | COc1ccc2c(c1)c1c(c(=O)n(-c3ccc(F)c(Cl)c3)c(=O)n1CC(N)=O)n2C | 96%
56 | CCOc1cc(/C=C(\C#N)C(=O)Nc2ccc(OC)cc2)ccc1OCc1cc(=O)n2nc(CC)sc2n1 | 55% (active)
57 | Cc1ccc(-c2cc(C(=O)O)n(Cc3ccccc3)n2)cc1 | 67%
58 | COc1ccc(NS(=O)(=O)c2ccc(-c3cnc(C4CC4)o3)cc2)cc1Cl | 124%
59 | CCN(CCCNC(=O)c1ccc(Sc2ccc(Cl)cc2)c(NC(C)=O)c1)c1cccc(C)c1 | 89%
60 | CCc1ccc(-c2nc3cc(NC(=O)c4cc5ccccc5cc4OC)ccc3o2)cc1 | 11% (active)
61 | COC(=O)c1ccc(NC(=O)N2CCC(CN3CCc4ccccc4C3)CC2)cc1 | 6% (active)
62 | Cc1cccc(NC(=O)C2CCCN(c3nc4ccccc4s3)C2)c1C (stereo not drawn) | 83%
63 | CC(C)NC(=O)c1ccc(-n2c(-c3ccccc3)cc3c2CCCCC3)cc1 | 108%
64 | Cc1ccc2nc(-c3cccnc3)c(Nc3ccc(C(C)C)cc3)n2c1 | 94%
65 | CCCCN(CCCC)CCNC(=O)c1cn(CC)c2ccc(S(=O)(=O)N(C)C3CCCCC3)cc2c1=O | 144%
66 | CC1CCc2c(nc3ncnn3c2NCCN(C)C)C1 (stereo not drawn) | 88%
67 | COC(=O)c1ccc(CSc2nc3c([nH]c4ccccc43)c(=O)n2-c2cccc(Cl)c2)o1 | 79%
68 | CC(C)(C)NC(=S)Nc1ccc2nccnc2c1 | 65%
69 | CCOC(=O)C1(C)C=C(Nc2cccc(C(=O)O)c2)C(=O)N1c1ccccc1 (stereo not drawn) | 73%
70 | COc1ccc(Nc2ncnc3c2nc2n3CCCC2)cc1Cl | 80%
71 | Cc1cc2c(cc1S(=O)(=O)N(CCN(C)C)Cc1ccco1)OCC(=O)N2 | 98%
72 | COc1ccc(OCC(=O)Nc2ccc(O)c(-c3nc4ccccc4s3)c2)cc1 | 43% (active)
73 | CCc1ccc(NC(=O)c2cc(S(=O)(=O)N3CCCCC3)c[nH]2)cc1 | 105%
74 | COc1cc(Cl)c(C)cc1NC(=O)c1ccc2c(SCC(=O)O)c3c(nc2c1)CCCC3 | 41% (active)
75 | CCc1c(C)c2ccc3c(c2oc1=O)CN(Cc1ccccc1)CO3 | 99%

Row | Compound | survival
76 | COc1ccc(CNCC#N)cc1OC | 77%
77 | CCN(C(=O)c1coc(=O)c2ccccc12)c1ccccc1C | 113%
78 | COc1ccc(/C=C/c2nc(C#N)c(N3CCCCCC3)o2)cc1OC | 45% (active)
79 | COC(=O)c1ccc(Cl)cc1NC(=O)N(Cc1ccc(C)o1)C1CCN(C(C)=O)CC1 | 95%
80 | COC(=O)c1cc(S(=O)(=O)NCC2CCN(Cc3ccc(F)cc3)CC2)cn1C | 109%
81 | CCOC(=O)c1c(NC(=O)c2cc(-c3cccc(Cl)c3)on2)sc(C)c1C | 56% (active)
82 | COc1ccc(CCCc2nnc(SCC(=O)Nc3ccc(Cl)cc3)o2)cc1 | 92%
83 | COc1ccc(-c2cc(C(=O)Oc3ccccc3)c3cc(C)ccc3n2)cc1 | 9% (active)
84 | CCSc1ncc(Cl)c(C(=O)N2CCN(c3ccccc3OC)CC2)n1 | 76%
85 | O=C(c1ccco1)c1cn(CCOc2ccc(F)cc2)c2ccccc12 | 99%
86 | CCNC(=O)C1CCCN(c2ncnc3onc(C)c23)C1 (stereo not drawn) | 101%
87 | Cc1ccc(N(C)C(=O)Cn2ncc3c([nH]c4ccccc43)c2=O)cc1C | 37% (active)
88 | Cc1cc(C)cc(N2C(=O)CC(c3ccc(C(F)(F)F)cc3)C3=C2COC3=O)c1 (stereo not drawn) | 72%
89 | COc1ccc(-c2c(C)nn3c(-c4ccccc4)cc(C)nc23)cc1OC | 38% (active)
90 | CCn1c(=O)c(C(=O)Nc2cc(OC)c(OC)c(OC)c2)nc2ccccc21 | 89%
91 | CCOc1cccc(C(=O)Nc2ccc3oc(-c4cccnc4)nc3c2)c1 | 56%
92 | CC(C)c1ccc(C2Sc3ccccc3NC3=C2C(=O)c2ccccc23)cc1 (stereo not drawn) | 85%
93 | O=C(Cn1c(=O)n(-c2ccc(Cl)cc2)c(=O)c2sc3ccccc3c21)NC1CCCC1 | 90%
94 | Cc1ccc(NC(=O)C2CCCN2S(=O)(=O)c2ccc3nc(-c4ccccc4)[nH]c3c2)cc1C (stereo not drawn) | 92%
95 | CCc1ccc(NC(=O)Cn2ccn(Cc3ccccc3OC)c(=O)c2=O)cc1 | 46% (active)
96 | Cc1ccc(NC(=O)c2cnc3sc(N4CCOCC4)nn3c2=O)cc1N(C)C | 80%
97 | CCOCCCNC(=O)c1c(NC(=O)c2nc(SC)ncc2Cl)sc2c1CCCC2 | 64%
98 | COc1ccccc1-c1cc(C(=O)N2CCN(c3ccccc3)CC2)no1 | -15% (active)
